The panel holds about 83,000 compounds, 20% with a hit somewhere; the sample as a whole holds those more often.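 Cell lines were cultured in 96-well plates, exposed to a single compound concentration, and assessed for percent growth 48 hours later.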 Values without a mark were called inactive. Calls of active or inactive are those of the source. How the source made its calls: active means growth percent below 10; inactive means the rest.
System: TK-10 renal
Assay: NCI-60 one-dose screen, 48 h (100 = growth as untreated, 0 = no growth, -100 = all killed)
Conditions: 10 µM unless noted

Row | Compound | growth
1 | C=C(C)[C@@H]1CC[C@]2(C(=O)N[C@H](CO)Cc3ccccc3)CC[C@]3(C)[C@H](CC[C@@H]4[C@@]5(C)CCCNC(C)(C)[C@@H]5CC[C@]43C)[C@@H]12 | -94.7% (active)
2 | O=C1c2cccc3c(-c4ccc5c(c4)ncn5C4CCCCC4)ccc(c23)C(=O)N1CCO | 101%
3 | O=C(/C(=C\c1ccc([N+](=O)[O-])cc1)S(=O)Cc1ccc(F)cc1)c1ccc(F)cc1 (configuration not stated) | 25.8%
4 | NNC(=O)c1ccc(-n2nc(-c3ccccc3)c3ccccc32)cc1 | 110%

System: ACHN renal
Assay: as above
Conditions: 10 µM unless noted

Row | Compound | growth
5 | NC(=O)CSSCC(N)=O | 100%
6 | C=C(C)[C@@H]1CC[C@]2(C(=O)N3CCN(C)CC3)CC[C@]3(C)[C@H](CC[C@@H]4[C@@]5(C)CC[C@H](O)C(C)(C)[C@@H]5CC[C@]43C)[C@@H]12 | -92% (active)
7 | O=C1Nc2cc(Cl)ccc2/C1=C\c1c(-c2ccc(F)cc2)nc2ccccn12 | 41%
8 | CCc1ccc(-c2cn3ccnc3c(-c3ccc4ncn(Cc5ccccc5)c4c3)n2)cc1 | 55.3%
9 | CCOC(=O)c1cc(C(=O)c2ccc(OC)c(OC)c2)n2ccc(/C=C/c3cc[n+](CC(=O)c4ccc(OC)c(OC)c4)cc3)cc12 | 96.3%
10 | COc1cc(/C=C\c2cc(OC)c(OC)c(OC)c2)cc(NC(=O)/C=C/c2cc(OC)c(OC)c(OC)c2)c1OC | 52.7%
11 | CN1C(N2CCN(S(=O)(=O)c3ccccc3)CC2)=NS(=O)(=O)c2ccccc21 | 106%
12 | O=C1Nc2ccccc2/C1=C\c1c(-c2ccc(F)cc2)nc2ccccn12 | 54.9%
13 | OCc1cnc2ccccc2c1NC1CCCCCC1 | 92.3%
14 | Oc1c(Cl)cc(Cl)c(Cl)c1CNCCNCc1c(O)c(Cl)cc(Cl)c1Cl | 8.86% (active)
15 | CN1[C@@H]2CC[C@H]1/C(=C\c1ccccc1)C(=O)/C2=C/c1ccccc1 | 42%
16 | O=C1c2c(c3c4cccc(F)c4[nH]c3c3ccc4ccccc4c23)C(=O)N1O | 27.8%
17 | CN(C)CCC(=O)c1ccc([N+](=O)[O-])cc1 | 110%
18 | Cc1ccc(-c2nc3ccccn3c2/C=C2/C(=O)Nc3cc(Cl)ccc32)cc1 | 92.3%
19 | CC(=O)[C@@H]1CC[C@]2(C(N)=O)CC[C@]3(C)[C@H](CC[C@@H]4[C@@]5(C)CCCNC(C)(C)[C@@H]5CC[C@]43C)[C@@H]12 | 107%
20 | CC(C)N1C(=O)S/C(=C2/SC(=O)N(C(C)C)C2=O)C1=O | 102%
21 | NS(=O)(=O)c1ccc(CCN2C(=O)C3C(C2=O)C2(Cl)C(Cl)=C(Cl)C3(Cl)C2(Cl)Cl)cc1 (configuration not stated) | 111%
22 | Nc1c(S(=O)(=O)O)cc2c3c(cccc13)C(=O)OC2=O | 95.2%
23 | O=C(CCN1CCCC1)c1ccc([N+](=O)[O-])cc1 | 106%

Row | Compound | growth
24 | O=C1Nc2ccc(F)cc2/C1=C\c1c(-c2ccccc2)nc2ccccn12 | 53.4%
25 | O=Cc1ccc(-c2cn3ccnc3c(-c3ccc4ncn(Cc5ccccc5)c4c3)n2)cc1 | 88.4%
26 | N#C/C(=C\c1ccc(C(F)(F)F)cc1)c1cc2ccccc2[nH]1 | 104%
27 | O=C1c2cccc3c(-c4ccc5c(c4)ncn5C4CCCCC4)ccc(c23)C(=O)N1c1nc2ccccc2s1 | 84.7%
28 | Cc1cccc(-c2cn3ccnc3c(-c3ccc4ncn(Cc5ccccc5)c4c3)n2)c1 | 87.6%
29 | CCOC(=O)C1=C(CCl)NC(=O)NC1c1ccc2c(c1)OCO2 (configuration not stated) | 31%
30 | CCCN1[C@@H]2CC[C@H]1/C(=C\c1ccc(OC)c(OC)c1)C(=O)/C2=C/c1ccc(OC)c(OC)c1 | 47.3%
31 | COc1ccc(C(=O)C2C(C#N)C(C#N)C3c4ccccc4C=CN23)cc1 (configuration not stated) | 91.3%
32 | O=C(C[n+]1cccc2ccccc21)c1ccc(O)c(O)c1 | 23.7%
33 | COc1ccc(C(=O)c2nc3ccccc3n2CC(=O)c2ccc(F)cc2)cc1 | 105%
34 | CC(=O)[C@@H]1CC[C@]2(CO)CC[C@]3(C)[C@H](CC[C@@H]4[C@@]5(C)CCCNC(C)(C)[C@@H]5CC[C@]43C)[C@@H]12 | 107%
35 | NS(=O)(=O)c1ccc(CCN2C(=O)C=CC2=O)cc1 | 102%
36 | Nc1ccccc1NC(=O)c1ccc(-n2nc(-c3ccccc3)c3ccccc32)cc1 | 90.6%
37 | N#CC1C(C#N)C2c3ccccc3C=CN2C1C(=O)c1ccc(Br)cc1 (configuration not stated) | 90.3%
38 | O=C(CNCCN1CCOCC1)N1c2cccc3cccc(c23)N(C(=O)CNCCN2CCOCC2)C1c1cn(-c2ccccc2)nc1-c1cccc([N+](=O)[O-])c1 | 88.7%
39 | C=C(C)[C@@H]1CC[C@]2(C(=O)N[C@H](CO)Cc3ccccc3)CC[C@]3(C)[C@H](CC[C@@H]4[C@@]5(C)CCCNC(C)(C)[C@@H]5CC[C@]43C)[C@@H]12 | -95.9% (active)
40 | O=C1c2cccc3c(-c4ccc5c(c4)ncn5C4CCCCC4)ccc(c23)C(=O)N1CCO | 94.7%
41 | O=C(/C(=C\c1ccc([N+](=O)[O-])cc1)S(=O)Cc1ccc(F)cc1)c1ccc(F)cc1 (configuration not stated) | -7.56% (active)
42 | NNC(=O)c1ccc(-n2nc(-c3ccccc3)c3ccccc32)cc1 | 85.6%

Reference: PubChem BioAssay (NCI)
